RGS16-Gao HTS = RGS16-Galphao interaction regulator (human). O15492+P09471. bead-based flow cytometry RGS16-Galphao binding, fluorescence; actives lie on both sides. AID 1441. 220,000 tested, 0.38% active. binding response (% of control), % at 10 µM;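 note: Galphao activated by GDP with aluminum fluoride before binding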
Target sequence (O15492 whole entry, looked up): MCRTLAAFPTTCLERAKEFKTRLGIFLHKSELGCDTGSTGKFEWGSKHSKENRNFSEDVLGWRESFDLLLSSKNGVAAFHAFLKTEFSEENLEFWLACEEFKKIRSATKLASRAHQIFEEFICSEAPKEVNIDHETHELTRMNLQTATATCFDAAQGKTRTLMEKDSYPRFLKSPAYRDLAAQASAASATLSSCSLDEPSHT
Target sequence (P09471 whole entry, looked up): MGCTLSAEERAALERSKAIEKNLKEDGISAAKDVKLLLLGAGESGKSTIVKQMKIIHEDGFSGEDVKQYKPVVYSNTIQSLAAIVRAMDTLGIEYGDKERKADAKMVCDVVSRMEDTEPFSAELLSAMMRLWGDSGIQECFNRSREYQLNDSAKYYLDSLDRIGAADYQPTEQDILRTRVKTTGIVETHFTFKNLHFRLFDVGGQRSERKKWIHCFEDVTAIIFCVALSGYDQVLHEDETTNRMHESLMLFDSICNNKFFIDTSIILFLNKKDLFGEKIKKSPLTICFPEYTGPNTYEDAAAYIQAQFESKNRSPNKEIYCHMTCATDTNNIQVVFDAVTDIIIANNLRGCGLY
RGS7-Gao = regulators of human RGS7-Galphao interaction; 220,000 tested, 0.35% active; Multiplexed bead flow cytometry, RGS7-Galphao binding; actives lie on both sides; binding response (% of control), % at 10 µM; P09471; AID 1439; in the data active = binding response below about 49% or above about 150%; inconclusive = no clear call, values can overlap the other calls; inactive = in between;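 note: fluorescent Galphao held in activated GDP-AlF4 state binding bead-coupled RGS7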
RGS4-Gao reg = human RGS4-Galphao interaction regulation | P09471 | Multiplexed bead flow cytometry, RGS4-Galphao binding; actives lie on both sides | binding response (% of control), % at 10 µM | 220,000 tested, 0.33% active | AID 1415; in the data active = binding response below about 49% or above about 150%; inactive = in between;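 note: fluorescent Galphao activated with aluminum fluoride binding bead-coupled RGS4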
RGS8-Gao reg = regulators of human RGS8-Galphao interaction; multiplexed bead flow cytometry, RGS8-Galphao binding; actives lie on both sides; response (percent of control binding), % at 10 µM; 220,000 tested, 0.34% active; AID 1423; in the data active = response below about 60% or above about 140%; inactive = in between;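 note: Galphao activated as the GDP aluminium fluoride complex binding bead-coupled RGS8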
GSH fluor = compound fluoresces at 488/530 nm on GSH beads | fluorescence (KMESF) at 10 µM | 190,000 tested, 0.25% active | AID 1776 | GSH beads flow cytometry, compound fluorescence 488/530 nm; active compounds read high; in the data active = fluorescence above about 89;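 note: glutathione beads carrying GST-tagged Bcl family fusion proteins plus one bare bead set; values are compound well signal with DMSO vehicle wells as background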
Avidin bead fluor = compound fluoresces at 488/530 nm on avidin beads | compound fluorescence 488/530 nm, flow cytometry; active compounds read high | fluorescence (KMESF) at 10 µM | 220,000 tested, 0.38% active | AID 1775; in the data active = fluorescence above about 47
RGS4-Gao HTS = regulators of human RGS4-Galphao interaction. AID 1504. RGS4–Galpha-o binding response, % at 10 µM. shares compounds with RGS16-Gao HTS. 1,600 tested, 99% active. multiplexed bead flow cytometry, RGS–Galpha-o binding;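 note: fluorescently labeled Galpha-o bound to GDP with aluminium fluoride binding biotinylated RGS beads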
Avidin counter = interferes with biotinylated probe binding to avidin beads; shares compounds with RGS16-Gao HTS; streptavidin beads, fluorescein-biotin binding, flow cytometry; inhibition, % at 10 µM; 1,700 tested, under 10 active; AID 1783;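 active = inhibition above 50%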;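 note: median green fluorescence of gated singlet beads compared with DMSO control wells; 0% = DMSO wells and 100% = complete loss of bead fluorescence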
RGS8-Gao confirm = confirmation of regulators of human RGS8-Galphao interaction | shares compounds with RGS16-Gao HTS | bead-based flow cytometry RGS8-Galphao binding, fluorescence; actives lie on both sides | binding response (% of control), % at 10 µM | 1,700 tested, 3% active; in the data active = binding response below about 72% or above about 130%; inactive = in between;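 note: Galphao activated as GDP AlF4 complex before binding bead RGS8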
RGS7-Gao single = confirmation of regulators of human RGS7-Galphao interaction. shares compounds with RGS16-Gao HTS. bead-based flow cytometry RGS7-Galphao binding; actives lie on both sides. response (percent of control binding), % at 10 µM. 1,700 tested, 7.8% active. AID 1837; in the data active = response below about 75% or above about 130%; inactive = in between;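 note: fluorescent Galphao activated with GDP and aluminum fluoride binding bead-coupled RGS7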
RGS16-Gao single = confirmation of regulators of human RGS16-Galphao interaction; shares compounds with RGS16-Gao HTS; bead-based flow cytometry, RGS16-Galphao binding; actives lie on both sides; response (% of control binding), % at 10 µM; 1,700 tested, 4% active; AID 1838; in the data active = response below about 74% or above about 130%; inactive = in between;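 note: Galphao activated as the GDP aluminium fluoride complex binding bead-coupled RGS16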
RGS4-Gao confirm = confirmation of regulators of human RGS4-Galphao interaction. binding response (% of control), % at 10 µM. 1,700 tested, 4% active. RGS4-Galphao binding, multiplexed bead flow cytometry; actives lie on both sides. shares compounds with RGS16-Gao HTS; in the data active = binding response below about 74% or above about 130%; inactive = in between
RGS19-Gao single = RGS19-Galphao interaction regulation, single point confirmation; bead-based flow cytometry RGS19-Galphao binding; actives lie on both sides; 1,700 tested, 5% active; AID 1841; shares compounds with RGS16-Gao HTS; response (percent of control binding), % at 10 µM; in the data active = response below about 50% or above about 160%; inactive = in between;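 note: 100% = no compound control and 0% = blank background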
An asterisk follows results filed as active; i = inactive; ? = inconclusive; . = no result given; [ ] = remark or other dose. The list is not random: actives were taken first. Their share in the collection is about 1.2%. Unless noted, the rule behind the calls is not given here.

SMILES	RGS16-Gao HTS	RGS7-Gao	RGS4-Gao reg	RGS8-Gao reg	GSH fluor	Avidin bead fluor	RGS4-Gao HTS	Avidin counter	RGS8-Gao confirm	RGS7-Gao single	RGS16-Gao single	RGS4-Gao confirm	RGS19-Gao single
CC(C)CNC(=O)CCCc1ccccc1	100	95	99	100	8	9	.	.	.	.	.	.	.
Cc1ccc(CNC(=O)COC(=O)c2c(C)noc2C)cc1	142	142	157*[activator]	132	29	5	.	1	101	99	100	100	93
COc1cccc(C(=O)NCCOc2cc(C)cc(C)c2)c1	56	98	91	81	7	3	.	-1	101	95	100	98	119
CCOc1ccccc1N=C1SC(CC(=O)Nc2ccc(OC)cc2OC)C(=O)N1CCC1=CCCCC1 (stereo unspecified)	67	100	99	95	9	2	.	.	.	.	.	.	.
CCc1cccc(NC(=O)Cn2c3[n+](c4ccc(C(F)(F)F)cc42)CCCCC3)c1	238*[activator]	126	128	147*[activator]	9	4	128*	-1	106	108	105	108	113
CCOC(=O)c1c(NC(=O)COC(=O)c2cc(OC)c(OC)cc2[N+](=O)[O-])sc(C)c1C	106	104	103	104	14	12	.	.	.	.	.	.	.
CCC1CCC(c2nnc(-c3ccc(Br)cc3)o2)CC1 (stereo unspecified)	13*	86	89	72	9	7	89*	0	99	102	99	100	91
CCCCNC(=O)CN(CCc1ccccc1)S(C)(=O)=O	149	133	169*[activator]	108	12	23	.	i	107	118	110	114	109
O=C(O)CSc1c(-c2ccccc2)[nH]c2ccccc12	-3.1*	70	77	62	9	5	77*	-1	100	97	99	101	91
OCCC1CN(Cc2cccn2-c2nccs2)CCN1C1CCCCC1 (stereo unspecified)	97	94	97	97	17	6	.	.	.	.	.	.	.
COc1cccc(N/C=C/C(=O)c2ccc(Cl)cc2)c1	66	95	89	82	6	1	.	.	.	.	.	.	.
Cn1c(COc2ccccc2)nnc1SCC(=O)Nc1ccc(S(N)(=O)=O)cc1	.	.	.	.	43	.	.	-1	103	108	105	105	93
CCC(CC)=N/N=C/c1c(O)n(CC)c2cc(C3=NNC(=O)CC3)ccc12	24*	77	80	67	16	12	80*	1	105	100	110	100	110
Cn1c(=O)n(Cc2ccc(Cl)cc2)c(=O)c2c1nc1n2CCN1Cc1ccco1	104	100	101	99	3	8	.	.	.	.	.	.	.
CCC(=O)N1CCN(CCN=CC2=C(O)CC(C)(C)CC2=O)CC1	165	106	105	146*[activator]	26	10	105*	1	97	99	99	97	97
CCNC(=O)NC(=O)CSc1ccc(NC(C)=O)cc1	58	54	47*	73	12	13	.	0	110	113	114	108	121
CCCn1cnc2cc(NC(=O)c3cccs3)ccc21	102	97	96	101	11	4	.	.	.	.	.	.	.
